# The source made the active and inactive calls. Unless noted, no rule for the calls is given here.
# Legend:
# [1] = compounds altering circadian rhythm period length – cell-based, LOPAC library, luminescence reporter (AID 2774); conditions: circadian reporter cells, at 7 µM, actives lie on both sides;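 also: values are relative to mean of DMSO wells on each plate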
# [2] = growth inhibition, single agent or in combination, cell-based, chromothripsis tumors, cisplatin or BGB combos (AID 1671449; in the data active = inhibition above about 80%;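 also: cells exposed for 96 hours; 0% = vehicle DMSO and 100% = killing by high DMSO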); conditions: LFS_MB_P medulloblastoma cells
# [3] = growth inhibition, single agent and combos, cell-based, chromothripsis tumors, cisplatin or BGB combos (AID 1671450; in the data active = inhibition above about 80%;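 also: cells exposed to compound for four days; 0% = vehicle DMSO and 100% = cell killing by high DMSO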); conditions: HDN33 neuroblastoma cells, stronger effect = higher value
# [4] = growth inhibition, single agents and combos, LFS_MB_1R, cell-based, cisplatin or BGB combos, synergistic combos for chromothripsis tumors (AID 1671452; in the data active = inhibition above about 80%;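 also: cells exposed for 96 hours before readout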); conditions: LFS_MB_1R medulloblastoma cells, stronger effect = higher value
# [5] = growth inhibition, single agents and combos, HTB85, cell-based, BGB or cisplatin IC20 combos, synergistic combos for chromothripsis tumors (AID 1671453; in the data active = inhibition above about 80%;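 also: cells exposed for 96 hours before readout; 0% = vehicle DMSO and 100% = high DMSO killing control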); conditions: HTB85 osteosarcoma cells, drug combinations, stronger effect = higher value
# [6] = growth inhibition, single agents and combos, CRL2098, cell-based, BGB or cisplatin IC20 combos, synergistic combos for chromothripsis tumors (AID 1671454; in the data active = inhibition above about 80%;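 also: cells exposed for 96 h before readout; 0% = vehicle DMSO and 100% = killing by high DMSO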); conditions: CRL2098 osteosarcoma cells, drug combinations, stronger effect = higher value
# [7] = growth inhibition, single agents and combos, HD-MB03, cell-based, BGB or cisplatin IC20 combos, synergistic combos for chromothripsis tumors (AID 1671455; in the data active = inhibition above about 83%;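 also: 0% = vehicle DMSO and 100% = high DMSO as cytotoxic control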); conditions: HD-MB03 medulloblastoma cells, stronger effect = higher value
# [8] = growth inhibition, MDA-MB-436, cell-based, BGB or cisplatin combos, synergistic combos for chromothripsis tumors (AID 1671458); conditions: MDA-MB-436 breast carcinoma growth inhibition, drug combinations, stronger effect = higher value;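 also: cells exposed for 96 hours; 0% = vehicle DMSO and 100% = killing by high DMSO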
# [9] = BT084 cell growth, single and combined drugs, ICGC_MB145, cisplatin and BGB IC40 combos (AID 1671461; in the data active = inhibition above about 80%;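 also: cells exposed to drugs for 96 hours; 0% = vehicle DMSO and 100% = high DMSO full killing control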); conditions: BT084 medulloblastoma cells, drug combinations, stronger effect = higher value
# [10] = RCMB18 cell growth, single agent and combined, cisplatin and BGB IC40 combos (AID 1671462; in the data active = inhibition above about 80%;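 also: cells exposed to compound for four days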); conditions: RCMB18 medulloblastoma cells, stronger effect = higher value
# [11] = CRL1545 cell growth, single agent and combined, cisplatin and BGB IC20 combos (AID 1671464; in the data active = inhibition above about 80%;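 also: cells exposed to compound for 96 hours before readout; 0% = vehicle DMSO and 100% = high DMSO killing control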); conditions: CRL1545 osteosarcoma cells, stronger effect = higher value
# [12] = compounds altering viability of human ES cells (AID 493140); conditions: human embryonic stem cell survival screen; stronger effect = higher value;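 also: cells exposed to compounds for four days before counting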
# [13] = molecular target: Mitogen-activated protein kinase 7 (Homo sapiens) (UniProt Q13164); test: Gal4-ERK5 driven luciferase induction – cell-based, HTS, primary screen (AID 1508626;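 active = luciferase signal above three times the same-plate solvent-only control wells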;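 also: luciferase driven by Gal4-ERK5 fusion binding five Gal4 sites before minimal TATA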); conditions: HeLa Gal4-ERK5 transactivation, 18 h, at 5 µM, stronger effect = higher value
# [14] = measured here: combination with BGB IC40, at 0.05 µM
# [15] = measured here: with BGB IC20 combination, at 0.5 µM
# [16] = measured here: with cisplatin IC20 combination, at 0.5 µM
# [17] = measured here: combination with cisplatin, at 0.5 µM
# Chain of Mitogen-activated protein kinase 7 (Homo sapiens) (Q13164 whole entry, looked up, the tested form may be a part): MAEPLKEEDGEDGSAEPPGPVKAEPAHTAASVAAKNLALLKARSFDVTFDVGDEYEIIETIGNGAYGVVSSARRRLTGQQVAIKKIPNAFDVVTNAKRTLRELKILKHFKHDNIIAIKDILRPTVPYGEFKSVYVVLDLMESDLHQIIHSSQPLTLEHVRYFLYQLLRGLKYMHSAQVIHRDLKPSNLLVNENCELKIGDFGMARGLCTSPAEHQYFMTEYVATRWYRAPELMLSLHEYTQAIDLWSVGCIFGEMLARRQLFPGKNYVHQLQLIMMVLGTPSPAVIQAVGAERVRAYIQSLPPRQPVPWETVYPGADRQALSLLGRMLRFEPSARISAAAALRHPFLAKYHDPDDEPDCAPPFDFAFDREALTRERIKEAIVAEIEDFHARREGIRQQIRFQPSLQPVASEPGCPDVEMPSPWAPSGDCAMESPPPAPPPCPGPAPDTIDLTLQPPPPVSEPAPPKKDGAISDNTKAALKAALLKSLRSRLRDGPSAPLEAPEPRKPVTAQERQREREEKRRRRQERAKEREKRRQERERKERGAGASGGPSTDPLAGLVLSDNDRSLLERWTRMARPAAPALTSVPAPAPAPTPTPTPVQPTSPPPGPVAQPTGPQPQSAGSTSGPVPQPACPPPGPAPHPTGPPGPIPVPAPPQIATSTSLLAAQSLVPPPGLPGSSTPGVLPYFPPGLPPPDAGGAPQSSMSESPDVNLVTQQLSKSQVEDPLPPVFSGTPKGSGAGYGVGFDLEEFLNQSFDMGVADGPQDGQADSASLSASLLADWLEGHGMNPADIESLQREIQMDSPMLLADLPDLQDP
smiles,measurement,setting,value
O=c1[nH]c(=O)n([C@H]2C[C@H](O)[C@@H](CO)O2)cc1Br,period change,[1],-0.205 h (inactive)
same,inhibition,"[2]; at 0.5 µM, stronger effect = higher value",27% (inactive)
same,inhibition,"[2]; measured here: combination with BGB IC20, at 0.005 µM",-4.77%
same,inhibition,"[2]; measured here: combination with BGB IC40, at 0.005 µM",-39.7%
same,inhibition,[2]; [14],-12.1%
same,inhibition,"[2]; measured here: combination with cisplatin, at 0.5 µM, stronger effect = higher value",74.8%
same,inhibition,"[2]; measured here: combination with cisplatin, at 5 µM, stronger effect = higher value",-36%
same,inhibition,"[3]; BGB combo, at 5 µM",11.2%
same,inhibition,[3]; at 0.5 µM,21.5% (inactive)
same,inhibition,"[3]; cisplatin combo, at 5 µM",2.65%
same,inhibition,[3]; [15],31.8%
same,inhibition,[3]; [16],4.43%
same,inhibition,"[3]; single agent, at 5 µM",17%
same,inhibition,[4]; at 0.5 µM,-8.78% (inactive)
same,inhibition,[4]; [14],-9.5%
same,inhibition,[4]; [17],-3.13%
same,inhibition,"[4]; measured here: combination with cisplatin, at 5 µM",18.2%
same,inhibition,[5]; at 0.5 µM,-5% (inactive)
same,inhibition,"[5]; measured here: with BGB IC20, at 0.5 µM",-14.3%
same,inhibition,"[5]; measured here: with BGB IC20, at 5 µM",-8.79%
same,inhibition,"[5]; measured here: with cisplatin IC20, at 0.5 µM",-8.95%
same,inhibition,"[5]; measured here: with cisplatin IC20, at 5 µM",4.02%
same,inhibition,"[5]; single agent, at 5 µM",9.21%
same,inhibition,[6]; at 0.5 µM,-34.2% (inactive)
same,inhibition,"[6]; measured here: combination with BGB at IC20, at 0.5 µM",-5.25%
same,inhibition,"[6]; measured here: combination with cisplatin at IC20, at 0.5 µM",-22.4%
same,inhibition,[7]; at 0.5 µM,14.2% (inactive)
same,inhibition,"[7]; measured here: combo with BGB at IC20, at 0.5 µM",14.5%
same,inhibition,"[7]; measured here: combo with cisplatin at IC20, at 0.5 µM",32.3%
same,inhibition,[8]; at 0.5 µM,-4.92% (inactive)
same,inhibition,"[8]; measured here: BGB combination, at 0.5 µM",-11.6%
same,inhibition,"[8]; measured here: BGB combination, at 5 µM",-22.5%
same,inhibition,"[8]; measured here: cisplatin combination, at 0.5 µM",-2.86%
same,inhibition,"[8]; measured here: cisplatin combination, at 5 µM",-6.5%
same,inhibition,[9]; at 0.5 µM,-8.02% (inactive)
same,inhibition,"[9]; cisplatin combination, at 0.5 µM",3.56%
same,inhibition,"[9]; cisplatin combination, at 5 µM",-1.86%
same,inhibition,"[9]; measured here: BGB IC40 combination 0.05 uM, at 0.05 µM",-20.2%
same,inhibition,"[9]; single agent, at 5 µM",-7.12%
same,inhibition,[10]; at 0.5 µM,-10.5% (inactive)
same,inhibition,"[10]; cisplatin combo, at 5 µM",28.1%
same,inhibition,"[10]; measured here: BGB IC40 combination, at 0.05 µM",-19.3%
same,inhibition,[10]; [17],32.5%
same,inhibition,"[10]; single agent, at 5 µM",-34.1%
same,inhibition,[11]; at 0.5 µM,8.96% (inactive)
same,inhibition,[11]; [15],3.57%
same,inhibition,[11]; [16],11.6%
same,inhibition,"[11]; single agent, at 0.05 µM",-0.752%
same,inhibition,"[11]; single agent, at 5 µM",41.5%
CCC(=O)c1ccc2c(c1)N(CCCN(C)C)c1ccccc1S2,period change,[1],-0.02 h (inactive)
Nc1cc(=O)[nH]c(N)n1,period change,[1],-0.06 h (inactive)
C[C@H](NCCc1ccc(O)cc1)[C@H](O)c1ccc(O)cc1,survival,[12],5.58 (inactive)
same,luciferase signal,[13],96 AU (inactive)
CC(C)(CO)[C@@H](O)C(=O)NCCCO,survival,[12],26.3 (inactive)
OCCOCCN1CCN(C(c2ccccc2)c2ccc(Cl)cc2)CC1 (configuration not stated),survival,[12],12.3 (inactive)
Cc1ncc(C[n+]2csc(CCO)c2C)c(N)n1,survival,[12],12.6 (inactive)
same,luciferase signal,[13],44 AU (inactive)
CC(=O)N(CC(O)CO)c1c(I)c(C(=O)NCC(O)CO)c(I)c(C(=O)NCC(O)CO)c1I (configuration not stated),survival,[12],14.3 (inactive)
CC(=O)OCC(=O)[C@@]1(OC(C)=O)[C@@H](C)C[C@H]2[C@@H]3C[C@H](F)C4=CC(=O)C=C[C@]4(C)[C@@]3(F)[C@@H](O)C[C@@]21C,survival,[12],6.42 (inactive)
O=c1[nH]c2ccccc2n1CCCN1CCN(C(c2ccccc2)c2ccccc2)CC1,period change,[1],0.15 h (inactive)
CC1(C)[C@@H](OC(=O)CCC(=O)O)CC[C@]2(C)[C@H]3C(=O)C=C4[C@@H]5C[C@@](C)(C(=O)O)CC[C@]5(C)CC[C@@]4(C)[C@]3(C)CC[C@@H]12,survival,[12],4.33 (inactive)
same,luciferase signal,[13],60 AU (inactive)
C#C[C@]1(OC(C)=O)CC[C@H]2[C@@H]3CCC4=C[C@@H](OC(C)=O)CC[C@@H]4[C@H]3CC[C@@]21C,survival,[12],3.67 (inactive)
same,luciferase signal,[13],64 AU (inactive)
O=C(O)COC(=O)Cc1ccccc1Nc1c(Cl)cccc1Cl,survival,[12],18.6 (inactive)
C=C1C[C@H]2[C@@H]3C=C(C)C4=CC(=O)CC[C@]4(C)[C@H]3CC[C@]2(C)[C@@]1(OC(C)=O)C(C)=O,luciferase signal,[13],64 AU (inactive)
CC(=O)[C@H]1CC[C@H]2[C@@H]3C=CC4=CC(=O)CC[C@@]4(C)[C@@H]3CC[C@]12C,survival,[12],6.67 (inactive)
CC(C)(C)NC[C@H](O)COc1cccc2c1CCCC2=O,survival,[12],3.08 (inactive)
same,luciferase signal,[13],88 AU (inactive)
CCN[C@H]1CN(CCCOC)S(=O)(=O)c2sc(S(N)(=O)=O)cc21,survival,[12],9.25 (inactive)
C#CC1(O)CC[C@H]2[C@@H]3CCC4=CCCC[C@@H]4[C@H]3CC[C@@]21C (some centres not stated),luciferase signal,[13],80 AU (inactive)
CC(=O)OCC(=O)[C@@]1(O)CC[C@H]2[C@@H]3CCC4=CC(=O)C=C[C@]4(C)[C@@]3(F)[C@@H](O)C[C@@]21C,survival,[12],8 (inactive)

# From PubChem BioAssay
